# Sampled rows, rich in hits. Any-hit rate of the full collection: about 21%.
# Cycloheximide cs: counter-screen for Shiga toxin inhibitors: cycloheximide protein synthesis inhibition; AID 2314; max response, %; cell reporter, cycloheximide protein synthesis inhibition counterscreen; 300,000 compounds, 12% hits; in the data active = max response mostly above about 13%, no sharp cut-off; inactive = mostly below about 14%; note: read at 38.3 µM for the half of the compounds with a filed dose; 0% is about no effect
# Pf growth 48h: P. falciparum growth inhibition at 48 hours (one generation); P. falciparum luciferase growth in erythrocytes, 48 h; Potency, µM (top dose mostly 28.7 µM), for the others: at the highest dose activity change, negative = inhibition, hits mostly inhibitors; 310,000 compounds, 5.9% hits; AID 504832; note: potency is the fitted concentration of half-maximal effect; % is set by controls: 0 for no effect and ±100 for the full control effect
#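 Compounds are pin-transferred into medium, infected erythrocytes (2% hematocrit, 0.1% parasitemia final) are added, and plates sit one parasite generation at 37 C in 5% CO2. Detection reagent is then added and luminescence measured.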
# NS1 inh: influenza NS1 inhibition | Potency, µM (series often up to 46.1 µM), without a hit: at the highest dose activity, positive = more growth | 270,000 compounds, 0.4% hits; calls by dose curve; note: potency is the fitted concentration of half-maximal effect; actives are rising curves; nearly all actives have a fitted effect of over 50% in size
#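 Read-out: OD600 growth recovery of NS1-expressing budding yeast. Cells grown overnight at 30C in -URA glucose medium, washed, resuspended and diluted 1:100 in 2% galactose assay medium, pH 6.0. Same strain lacking NS1 served as positive control.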
# Pf growth 96h: inhibits malaria parasite growth, 96 h; P. falciparum luciferase reporter growth, 96 h; Potency, µM (highest dose often 28.7 µM), for the others: at the highest dose activity change, negative = inhibition, hits mostly inhibitors; 320,000 compounds, 6.9% hits; AID 504834; note: potency is the fitted concentration of half-maximal effect; % is set by controls: 0 for no effect and ±100 for the full control effect
#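 Cell-based qHTS: luciferase-tagged P. falciparum in erythrocytes (2% hematocrit, 0.05% parasitemia final) incubated with compounds for 96 hours, 37 C, 5% CO2; luciferase detection reagent then added and luminescence measured.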
# Shiga toxin inh: Shiga toxin inhibition. Vero cells, Shiga toxin protein synthesis inhibition reporter. inhibition, % at 38.7 µM. 290,000 compounds, 9.2% hits; in the data active = inhibition mostly above about 28%, no sharp cut-off; inactive = mostly below about 43%; note: 0% is about no effect
# * marks the source's active call; other numbers are inactive results; ? = inconclusive; / = no result given; [ ] = remark or other dose. Unless noted, calls come from the whole dose curve; as a rule, active = well fitted inhibition curve with a large enough effect; inconclusive = small, poorly fitted or top-dose-only effect, or another doubt; inactive = no such curve, though single readings can be large or run the other way.
SMILES,Cycloheximide cs,Pf growth 48h,NS1 inh,Pf growth 96h,Shiga toxin inh
CC(=O)N(C)C(c1ccc(N(C)C)cc1)c1nnnn1-c1c(C)cccc1C (stereo unspecified),1,5.2µM*,-4%,5.2µM*,-2
Cc1csc(SCC(=O)Nc2nc(-c3ccccc3)cs2)n1,13*,38%,-60%,77%,27
Nc1nnc(SCC(=O)OCC(=O)c2ccccc2Br)s1,-4,-4%,/,24%,2
CCn1c(CNC(=O)c2ccccc2F)cc2ccccc21,24*,?,9%,2%,142*
COc1ccc(C(=O)Nc2nc3cc4c(cc3s2)OCCO4)c(OC)c1,24*,45%,-2%,24%,80*
O=C(c1ccc(Cn2c(=S)[nH]c3ccc(Br)cc3c2=O)cc1)N1CCN(C2CCCCC2)CC1,-8,?,/,?,-6
COC(=O)C1=C(C)NC(C)=C(C(=O)OCCN2CCN(C(c3ccccc3)c3ccccc3)CC2)C1c1cccc([N+](=O)[O-])c1 (stereo unspecified),/,1.7µM*,/,2.4µM*,/
CN1CCC(=O)N([C@H](CN=[N+]=[N-])c2ccccc2)CC1,23*,48%,?,-4%,20*
C/[N+]([O-])=C\CC(=O)c1ccc(-c2ccccc2)cc1,24*,?,/,4%,20
Cc1ccc2c(c1)N(CC(=O)NCC(C)c1ccccc1)C(=O)c1cccnc1O2 (stereo unspecified),-2,?,?,?,9
Brc1cccc(-c2n[nH]c(-c3ccccc3)n2)c1,64*,236%,-110%,/,146*
Cc1ccc(NC(=O)N2CCC(NC(=O)c3ccccc3C)CC2)cc1,-1,-18%,-3%,27%,22
Cc1c(Cl)cccc1NC(=O)CCN1C(=O)NC(C)(C)C1=O,/,-11%,/,24%,/
CCc1ccc(OCCNC(=O)c2cccs2)cc1,41*,0%,-56%,/,53*
CCOc1ccc(C(=O)Nc2ccc(N3CCN(C)CC3)cc2)cc1[N+](=O)[O-],-2,?,3%,0%,-1
Cc1ccc(S(=O)(=O)NCC(=O)N(CC2CCCO2)C(C(=O)NCC2CCCO2)C(C)C)cc1 (stereo unspecified),-5,-1%,1%,?,19
COc1cc(NC(=S)NCC2CCCO2)c(OC)cc1Cl (stereo unspecified),-1,-11%,3%,8.3µM*,-3
CCOC(=O)C1CCN(C(=O)c2cccs2)CC1,-2,0%,2%,-2%,5
CCOc1ccc(CCNC(=O)CCNC(=O)c2ccccc2Cl)cc1OCC,4,12µM*,11%,?,-28
C=CCn1c(C)cc(/C([O-])=C(/C(=S)Nc2ccc(OC(F)F)cc2)[n+]2ccc(N(C)C)cc2)c1C,12,?,3%,3.7µM*,22
CC(C)n1nnnc1SCC(=O)Nc1ccccc1F,0,7%,1%,?,-5
CCc1c(C)nc2cc(-c3ccccc3)[nH]n2c1=O,34*,?,5%,?,35*
O=C(NCCCN1CCOCC1)c1ccc2c(c1)N(Cc1ccc(F)cc1)CCS2,-2,?,-2%,?,-8
O=C(NCCSc1ccccn1)c1ccc(Cl)cc1Cl,-2,1%,/,?,-4
COc1ccc(-c2cn3nc(SCC(=O)NCC4CCCO4)ccc3n2)cc1 (stereo unspecified),26*,18%,-4%,8%,61*
SMILES,Cycloheximide cs,Pf growth 48h,NS1 inh,Pf growth 96h,Shiga toxin inh
COC(C(=O)Nc1ccnn1C1CCN(C(=O)c2ccc(C=O)cc2)CC1)c1ccccc1 (stereo unspecified),16,?,13%,3%,-2
N#CCCn1cc(C=O)c(-c2cccs2)n1,-1,5%,1%,35%,-37
Cc1ccc(C(CC(=O)N2CCOCC2)c2ccco2)cc1 (stereo unspecified),2,?,?,/,0
CCN(CC)CCCN(C(=O)c1ccc(F)cc1)c1nc(-c2ccc(OC)cc2)cs1,-6,?,15%,0%,-2
C=CCn1c(O)c(/C(C)=N/N2CCCCCC2)c(=O)[nH]c1=O,1,7%,3%,-17%,12
O=C1C=C(c2ccc(Cl)cc2)OC2(CCCC2)O1,-1,?,-22%,13µM*,44
Cc1ccc(SCC(=O)NCC(C)C)cc1,12,75%,2%,38%,44*
C=CCN(CC=C)C(=S)NCCc1ccc(OC)c(OC)c1,5,13µM*,2%,?,4
CC(C)C(NC(=O)c1ccco1)C(=O)OCc1cc([N+](=O)[O-])cc2c1OCOC2 (stereo unspecified),2,-12%,-6%,15%,5
CCc1ccc(C(=O)C(C)CN2CCCCC2)cc1 (stereo unspecified),/,-6%,/,1.5µM*,/
CC(C)CCn1c(=O)c2ccccc2n2c(CN(C)Cc3ccccc3)nnc12,-4,?,-17%,13µM*,-14
CCN1CCN(C(=O)c2cccc(OC3CCN(S(=O)(=O)N(C)C)CC3)c2)CC1,27*,1%,13%,11%,16
COc1ccc(/C=N/Nc2nc3ccccc3s2)cc1O,33,284%,/,?,68*
O=S(=O)(O)c1ccc2cc(N=Nc3cc(S(=O)(=O)O)c4cccnc4c3O)ccc2c1,/,/,-1%,/,/
NS(=O)(=O)c1ccc(CNC(=O)/C=C/c2c(F)cccc2Cl)cc1,-4,7%,1%,-7%,12
O=C(Nc1ccc(NC(=O)c2ccco2)nc1)c1cccnc1,21,350%,8%,-10%,54*
CC(=NC1CCCC1)c1c(C)[nH]n(-c2nc3ccccc3s2)c1=O,40*,252%,-2%,485%,75*
CCn1nnnc1NCc1cccn1C,1,7%,19%,/,14
COc1cc(C(=O)OCC(=O)c2c(N)n(C)c(=O)n(C)c2=O)ccc1OCCC(C)C,-3,4%,/,11%,-12
COc1ccc(C(=O)N2CCc3cc(OC)c(OC)cc3C2c2ccc(OC)c(OC)c2)cc1OC (stereo unspecified),8,13µM*,-4%,6.6µM*,-2
CCn1c(SCC(=O)Nc2ccc(Br)cn2)nnc1C1CC1,1,6%,12%,15%,3
COCCn1c(-c2ccc(Cl)cc2)nc2c(c(=O)c3ccccc3n2C)c1=O,-3,?,4%,8.3µM*,-81
CCCc1cc(=O)[nH]c(NCCc2ccccc2)n1,-3,?,-1%,13µM*,3
CCOc1ccc(NC(=O)c2cc(Cl)nc3ccccc23)cc1,-1,25%,-2%,53%,19
CC(=O)N1C(C)(C)CC(=NOC(=O)c2ccc(C)cc2)CC1(C)C,4,5%,-1%,20%,3
O=c1cc(NCCc2ccccc2)c2ccccc2o1,24*,?,-53%,9%,42*
CC(=O)Nc1ccc(Nc2cc(C)nc3c(-c4ccccc4)c(C)nn23)cc1,7,?,-20%,3.7µM*,15
Cc1cc2ncn(S(=O)(=O)N3CCCCC3)c2cc1C,-4,-10%,-3%,/,-6
OCCN(CCO)c1ncnc2c1oc1ccc(Br)cc12,10,4%,12%,/,-22

# Screening data from PubChem BioAssay.
